Several values for one entry are separate records, joined by “and”; a condition that tells them apart may be missing. Equal entries are not always repeated. In all, about 330,000 compounds went through this assay and about 1,100 (0.33%) were called active. For the sample, actives were picked, then their nearest neighbours and some compounds at random. Values without a mark were called inactive. No stated cut-off is given here; in the data, active means inhibition above about 85%; inactive means the rest.

This assay is described as follows: growth inhibition of S. aureus RN4220, primary screen, OD600 (AID 1259311).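 Further: plate controls were untreated cells for no effect and reference antibiotic for full effect.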 The settings on record: OD600, 16 h, stronger effect = higher value.
The inhibition is the change of the read-out against control, counted positive when it falls. As to `COc1ccc(CNC(=O)CCN2C(=O)c3ccccc3C2=O)cc1`, the inhibition was 0.137%.
Next, `Nc1nonc1C(=O)NN=Cc1ccc([N+](=O)[O-])o1`: 21.6%; `Cc1cc(Cl)ccc1OCCCC(=O)NN=Cc1cccc([N+](=O)[O-])c1`: -5.47%; `CCn1c(/C=C/c2ccc([N+](=O)[O-])o2)nc2ccccc2c1=O`: 11.2%.
Next, `Cn1ccc(=Nc2ccc(NC(=O)c3ccc(N=c4ccn(C)c5ccc([N+](=O)[O-])cc45)cc3)cc2)cc1`: 95.4% (active); `Cc1ccc(S(=O)(=O)N(Cc2cccc([N+](=O)[O-])c2)C(=O)N2CCN(C)CC2)cc1`: 2.8%; `C#CCOCCOCCOCCNc1nc(N2CCN(C(=O)C(Cc3cc4ccccc4[nH]3)n3cc(C(N)CC(C)C)nn3)CC2)nc(N2CCN(C(=O)C(Cc3ccc(O)cc3)n3cc(C(N)C(C)CC)nn3)CC2)n1` (stereo not given): -1.75%.
As to `CCCCC1CC1C(NC(=O)c1ccco1)c1ccccc1C(F)(F)F` (stereo not given), the inhibition is 6.05%.
In the case of `CC1=NOC(=O)C1=Cc1ccc(-c2ccc(Cl)c(C(=O)O)c2)o1`, the inhibition was 3.22%.
Turning to `COc1ccc(C(C)=NOCC(=O)N2CC3(C)CC2CC(C)(C)C3)cc1` (stereo not given), the inhibition was 4.12%.
Take `CC1(C)CC(N2CCN(C(c3ccccc3)c3ccccc3)CC2)=CC(=[N+]2CCCCC2)C1`: the inhibition was 100% (active).
In the case of `Cc1ccccc1NC(=O)C(C)ON=Cc1cccc([N+](=O)[O-])c1` (stereo not given), the inhibition was 4.13%.
As for `CC(=O)Nc1cccc(C(C)=NNc2ccc(S(=O)(=O)Nc3ccccc3C(=O)O)cc2[N+](=O)[O-])c1`, the inhibition is -10.1%.
Regarding `O=C(Cn1cnc2ccccc21)NN=Cc1ccccn1`, the inhibition is -0.52%.
Consider `O=C(Nc1nnc(-c2ccco2)o1)c1ccc(S(=O)(=O)N2CCOCC2)cc1`, for which the inhibition was 1.85%.
Regarding `COC(=O)C(C=NOCc1ccc([N+](=O)[O-])cc1)NC(=O)c1cccc(Cl)c1` (stereo not given), the inhibition was -3.78%.
Regarding `COc1cccc(C=NNc2cc(-n3nc(C)cc3-c3ccccc3)ncn2)c1O`, the inhibition was 99.8% (active).
For the compound `O=C(Nc1nnc(C2COc3ccccc3O2)o1)c1ccc(F)cc1` (stereo not given), the inhibition was 98.2% (active).
For `CCNc1nc(NCC)nc(NN=Cc2ccc(O)c(OC)c2)n1`, the inhibition was 4.03%.
`CN1CCN(CCNC(=O)Nc2ccc([N+](=O)[O-])cc2)CC1`: the inhibition was 2.31%.
Regarding `Cc1cc(C)n(C(=O)CCNC(=O)c2ccccc2Cl)n1`, the inhibition is 4.12%.
With `O=C(Cc1ccccc1)NNC1CC(=O)N(c2ccc(Br)cc2)C1=O` (stereo not given), the inhibition was 4.24%.
Turning to `O=C(NC(Nc1nc2ccc([N+](=O)[O-])cc2s1)(C(F)(F)F)C(F)(F)F)c1ccccc1`, the inhibition was 100% (active).
For the compound `O=C(NC1CC1)C1=CC(C2CC2)CC(OCCCCO)O1` (stereo not given), the inhibition was 6.8% and 1.82%.
As to `O=C(O)CCC(=NNc1ncc(C(F)(F)F)cc1Cl)C(=O)O`, the inhibition is 4.71%.
As to `NC(COc1cc(Cl)cc(Cl)c1)=NO`, the inhibition was 1.6%.
Turning to `O=C(CSc1nc2ccccc2c(=O)n1-c1ccc(F)cc1)NC1CC1`, the inhibition was -2.32%.
In the case of `NC(=NOC(=O)C(c1ccccc1)c1ccccc1)c1ccccn1` it was 1.37%; in that of `O=C(NN=Cc1ccc(F)cc1)c1ccc(F)cc1`, 4.01%.
In the case of `COc1ccc(CCNC(=O)C(Sc2ccccn2)c2ccccc2)cc1OC` (stereo not given), the inhibition was 4.13%.
Regarding `Cc1c(CCOC(=O)c2cc([N+](=O)[O-])ccc2Cl)sc[n+]1CCCCS(=O)(=O)[O-]`, the inhibition was -3.66%.
Turning to `N#CC1=C(SCc2ccc(C#N)cc2)N=C(N)C(c2nc(-c3ccccc3)cs2)C12CCCCC2` (stereo not given), the inhibition was 98.3% (active).
Next, `Cc1nnc(SCC(=O)NC2CCCC2)s1`: -0.203%.
Next, `CNC(=O)C(=NO)c1ccccc1`: 0.94%; `COc1cccc(C(=O)NCC(=O)NN=Cc2c(C)[nH]c3ccccc23)c1`: 4.11%; `CC(=O)NN=C(C)CC(=O)Nc1ccc2c(c1)OCCO2`: 1.21%.
In the case of `COc1ccc(C=NN=Cc2ccc(OC)c(OC)c2)cc1OC`, the inhibition is -1.08%.
On to `CC1CN(C(C)CO)C(=O)c2cccc(NC(=O)c3ccc(-c4nccs4)cc3)c2OC1CN(C)C(=O)NC1CCCCC1` (stereo not given), for which the inhibition was 4.31%.
Take `O=C(c1ccncc1)c1ccc([N+](=O)[O-])cc1`: the inhibition was 75% (active).
For `CN1CCc2c(sc(N=Cc3cc(Cl)ccc3O)c2C#N)C1`, the inhibition is 5.61%.
Regarding `Cc1nn(Cc2ccc(F)cc2)c(Cl)c1C=NNC(=O)c1cccnc1`, the inhibition is 4.34%.
`O=C(O)c1ccc(NN=Cc2cc3ccccc3nc2Cl)cc1`: the inhibition was -0.883%.
In the case of `COc1ccc(C(=O)/C=C/c2cccnc2)c(OC)c1` it was 2.36%.
In the case of `Cc1cc(C)n(C(=O)C(C#N)=NNc2cc(Cl)cc(Cl)c2)n1` it was 99.6% (active).
Consider `Cc1ccc(NCC(=O)NN=Cc2ccc([N+](=O)[O-])o2)cc1`, for which the inhibition was 7.24%.
In the case of `Cc1nc2ccccc2c(=O)n1-c1ccc(Cl)cc1Cl` it was 2.26%; in that of `COC(=O)C1=C(C(=O)OC)C2Nc3ccccc3[C@@]23CC(C(=O)OC)N(C(=O)c2cccs2)C3=N1` (stereo not given in full), 2.73%; in that of `COc1ccc(C(=O)NN=Cc2ccc(OC(=O)c3cccc4ccccc34)c([N+](=O)[O-])c2)cc1`, 95.4% (active).
For the compound `O=C(NN=Cc1ccsc1)c1cc(-c2cccs2)nc2ccccc12`, the inhibition is 2.77%.
Next, `CN1CCN(CCC(=O)NN=Cc2cc([N+](=O)[O-])ccc2O)CC1`: 88.7% (active); `N#C/C(=C/c1ccc(Cl)cc1)NC(=O)c1ccccc1`: -6.37%; `CCOC(=O)C1(CCOc2ccccc2)CCN(Cc2cc(OC)cc(OC)c2)CC1`: 1.85%.
In the case of `COC(=O)NN=C(C)c1ccc(Br)cc1` it was 0.736%; in that of `CCCn1c(=O)c(-c2ccccc2)c(O)c2ccccc21`, 4.44%; in that of `CC(=NNC(=O)CNC(=O)C1COc2ccccc2O1)c1ccc([N+](=O)[O-])cc1` (stereo not given), 2.91%.
On to `Cc1cc(C)cc(C(=O)NC2C(=O)N3C(C(=O)O)=C(CSc4nnc(C)s4)CSC23)c1` (stereo not given), for which the inhibition was 99.5% (active).
Next, `CC=C(C)C(=O)NCCN1C2=NCC(C(C)C)N2CC1Cc1ccc(O)cc1` (stereo not given): 5.17%; `COc1ccc(C=Nn2nnnc2N)c(OC)c1`: 2.12%; `CCCn1c(=O)c(C(=O)NN=Cc2ccc(F)cc2)c(O)c2ccccc21`: 101% (active).
Take `O=C(Nc1ccc2ccccc2c1)Nc1ccc2snnc2c1`: the inhibition is 106% (active).
With `CC(C)c1ccc2c(c1)c(SC(C)(C)C)c(CC(C)(C)C(=O)O)n2Cc1ccc(Cl)cc1`, the inhibition is 100% (active).
With `CN(C)c1ccc(C(=NO)C(F)(F)F)cc1`, the inhibition is 19.2%.
On to `CC1COc2ccccc2N1C(=O)c1ccc(F)cc1` (stereo not given), for which the inhibition was 1.99%.
Regarding `Cc1cccc(C(=O)Oc2ccccc2C=NNc2ccc([N+](=O)[O-])cc2)c1`, the inhibition was -8.66%.
In the case of `Cc1c(CCO)sc[n+]1CC(=O)OC12CC3CC(CC(C3)C1)C2`, the inhibition is 4.95%.
As for `COc1c(O)ccc(C=NNC(=O)c2ccc3c(c2)OCCO3)c1[N+](=O)[O-]`, the inhibition was 0.97%.
Take `CCOC(=O)NN=C(C)/C=C/c1ccco1`: the inhibition was -0.0294%.
Take `COc1cc(NS(=O)(=O)c2ccc(NC(=O)c3ccc([N+](=O)[O-])cc3)cc2)ncn1`: the inhibition was 2.54%.
With `Cc1ccc(C=NNC(=O)CSc2nc3ccccc3c(=O)n2-c2ccccc2)s1`, the inhibition was -0.0121%.
As to `Cc1cc(C(=O)CCl)c(C)n1CC1COc2ccccc2O1` (stereo not given), the inhibition was 93.5% (active).
Next, `Nc1nonc1-n1nnc(C(=O)NN=Cc2ccncc2)c1CN1CCCCC1`: 1.52%; `COc1ccc(C(=O)NN=Cc2ccc(OC)c(CN3CCCc4ccccc43)c2)cc1`: 0.711%; `CCN1CC2C3C(=O)N(Cc4ccccc4)C(=O)C3[C@](C)(C1=O)N2C(=O)c1ccc(C)cc1` (stereo not given in full): 3.51%.
As to `C/C(C=Nn1c(-c2cccnc2)n[nH]c1=S)=C\c1ccco1`, the inhibition was 12.6%.
On to `NC(=O)N1CCCC1C(=O)Nc1ccc(Cl)c(Cl)c1` (stereo not given), for which the inhibition is 0.288%.
With `CCCCNC(=O)CC1S/C(=N/N=Cc2ccc(OC)cc2)NC1=O` (stereo not given), the inhibition was 10.5%.
`C/[N+]([O-])=C\c1ccc([N+](=O)[O-])o1`: the inhibition is 97.6% (active).
For `CC1(C)SC2C(NC(=O)COc3ccccc3)C(=O)N2C1C(=O)O` (stereo not given), the inhibition is 99.8% (active).
With `Cc1ccc(C(=O)NNC(=O)C(C)Oc2ccc3ccccc3c2)o1` (stereo not given), the inhibition was 0.442%.
As to `S=c1[nH]nc(C2CCCCC2)n1N=C/C=C/c1ccccc1`, the inhibition was 3.47%.
Next, `CC(C)(C)Cc1nnc(NC(=O)c2cc(-c3ccccc3)nc3ccccc23)s1`: -1.74%.
On to `C1=CC2CCN(Cc3ccccc3)Cc3cccc(c32)C1` (stereo not given), for which the inhibition was 4.59%.
Consider `COc1ccc(CN(Cc2ccc(OC)cc2)C(=O)c2cccs2)cc1`, for which the inhibition was 6.45%.
Next, `CCCCN1C(=S)NCC1Cc1ccc(O)cc1` (stereo not given): 4.99%; `Cc1cc(=O)n2[nH]c(-c3cccc(Cl)c3)cc2n1`: 0.714%.
In the case of `COC(=O)[C@@]1(Cc2ccc(OC)cc2)C2c3cc(C(=O)N4CCCC4)n(CCSCCO)c3CC2CN1C(=O)c1ccccc1` (stereo not given in full), the inhibition is 3.17%.
In the case of `CC(C)CCn1c(=O)c(C(=O)NN=Cc2cccc(F)c2)c(O)c2ccccc21` it was 101% (active).
Regarding `CCOC(=O)C=c1sc(=Cc2c(OCC)ccc3ccccc23)c(=O)n1CC(=O)NCC1CCCO1` (stereo not given), the inhibition is -2.12%.
Consider `CCc1ccc(C=NNc2nn[nH]n2)cc1`, for which the inhibition is 0.812%.
In the case of `O=C(Nc1ccc2ccccc2c1)/C(=C/c1cccc(Br)c1)NC(=O)c1ccco1` it was 0.361%.
